# From the supplement of paper PMC10681739
# Assays:
# ETS1 [1] = biological target: T1, ETS1 (UniProt P14921); test: ETS1 binding intensity (PBM fluorescence), ETS1 alone (arbitrary fluorescence units); higher = stronger binding; conditions: ETS1 concentration 1 nM; RUNX1 concentration 0 nM
# T1 sequence: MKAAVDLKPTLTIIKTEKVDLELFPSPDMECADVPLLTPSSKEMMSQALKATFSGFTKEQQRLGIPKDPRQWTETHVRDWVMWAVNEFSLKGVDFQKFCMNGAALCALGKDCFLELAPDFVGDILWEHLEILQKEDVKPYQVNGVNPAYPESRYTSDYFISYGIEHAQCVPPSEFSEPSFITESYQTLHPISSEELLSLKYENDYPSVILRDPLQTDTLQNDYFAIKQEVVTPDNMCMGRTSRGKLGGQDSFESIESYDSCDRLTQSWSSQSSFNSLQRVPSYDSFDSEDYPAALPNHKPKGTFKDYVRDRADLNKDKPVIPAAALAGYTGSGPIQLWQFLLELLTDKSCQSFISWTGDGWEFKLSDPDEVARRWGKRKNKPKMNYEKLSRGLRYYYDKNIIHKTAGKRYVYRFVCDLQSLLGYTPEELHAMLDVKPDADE
# RUNX1 [2] = biological target: RUNX1 (UniProt Q01196); test: RUNX1 binding intensity (PBM fluorescence), RUNX1 alone (arbitrary fluorescence units); higher = stronger binding; conditions: RUNX1 concentration 2 nM; ETS1 concentration 0 nM
# RUNX1, sequence (Q01196 whole entry): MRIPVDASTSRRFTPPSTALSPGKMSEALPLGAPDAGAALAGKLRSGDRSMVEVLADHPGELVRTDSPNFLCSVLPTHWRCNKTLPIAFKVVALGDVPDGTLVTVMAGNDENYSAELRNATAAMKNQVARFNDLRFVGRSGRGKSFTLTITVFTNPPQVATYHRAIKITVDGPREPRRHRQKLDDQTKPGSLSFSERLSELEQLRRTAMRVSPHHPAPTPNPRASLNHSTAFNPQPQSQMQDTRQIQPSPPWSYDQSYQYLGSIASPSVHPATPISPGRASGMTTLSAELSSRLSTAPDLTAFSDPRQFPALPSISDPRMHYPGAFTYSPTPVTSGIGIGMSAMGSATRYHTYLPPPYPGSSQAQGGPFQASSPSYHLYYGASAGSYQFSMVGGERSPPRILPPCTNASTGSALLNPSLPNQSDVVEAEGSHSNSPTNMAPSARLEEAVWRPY
# Experimental: (§1)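 Cooperative gcPBM on 36-bp genomic probes with neighbouring ETS1 and RUNX1 sites. Recombinant human RUNX1 (2 nM) was incubated alone or with ETS1 (25 nM) and detected with anti-RUNX1 antibody plus Alexa488 secondary. Values are medians over 4 replicate spots; the RUNX1+ETS1 data were normalised to the RUNX1-only data. The probes sit in constant array flanks that are not printed.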
# ETS1 [3] = biological target: T1, ETS1; test: ETS1 binding intensity (PBM fluorescence) in presence of RUNX1, normalised to ETS1-only experiment (arbitrary fluorescence units); higher = stronger binding; conditions: ETS1 concentration 1 nM; RUNX1 concentration 25 nM
# RUNX1 [4] = biological target: RUNX1 (UniProt Q01196); test: RUNX1 binding intensity (PBM fluorescence) in presence of ETS1, normalised to RUNX1-only experiment (arbitrary fluorescence units); higher = stronger binding; conditions: RUNX1 concentration 2 nM; ETS1 concentration 25 nM
# Experimental: as §1
# 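Throughout, for RUNX1 binding intensity (PBM fluorescence) in presence of ETS1, normalised to RUNX1-only experiment: Full-length recombinant human ETS1 or RUNX1 bound to double-stranded 36-bp genomic probes on microarrays, detected by protein-specific primary antibody and Alexa488 secondary, spot fluorescence as median of four replicate spots.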
# 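Throughout, for RUNX1 binding intensity (PBM fluorescence), RUNX1 alone: Full-length recombinant human RUNX1 bound to double-stranded 36-bp genomic probes on a high-density microarray, scored as Alexa488 fluorescence per spot via anti-RUNX1 antibody, median of four replicate spots.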
Sequence,ETS1 binding intensity (ETS1 [1]),RUNX1 binding intensity (RUNX1 [2]),ETS1 binding intensity (ETS1 [3]),RUNX1 binding intensity (RUNX1 [4])
CTTTGCTGCAGGATGTTCTAACCACAAGCCCAGGAG,1070,3030,6670,7310
TTGTGCTTCCTGCTCATGAGATTGCTAGCGGTTACT,491,803,707,1190
GCACGCCATCGAGGAAGTGGGTTTACTGTGTATTTC,916,723,1110,934
TATCAATAAGGAAGTACAATCACCAAACCACAAGCC,619,1170,2700,1140
CAAAAGTGCTTCCTCTCGAGGGGTTGTGGTTCTTAC,396,716,520,1070
AGGCCGTGCAGGAAATGAGACCCACAGCCACGTCAC,1800,789,2180,977
CGAAGCCGGAAATGCTGAGTGTGCGGGGCCGAACGT,4230,694,4980,1220
ACAGATCCAAGGAAGCATATCCCGCAAGCAACTGTT,460,797,589,875
GGCTTCCGCCTGCCGAGCGGCCCCGGACCGCAGGCC,343,830,768,1980
AACAGAGACCCGGAAGTTGTGGGACGAAGCCAGGAC,4960,810,6420,1260
GTTGGGGTGCGTGTAGGATGTGGTCTGGGATGATTA,599,1050,2610,867
AGACGGTAGGCCAGGAAACCGCAGGCCCCTGCCGGG,925,6110,3730,10600
CAGCAAAAGGCAGGATGTGGTTAAAACTGTGCTCTG,4320,1110,29000,17100
ACGTCTGTTTCCTGTGATTGAAACCGCAAGAAGAAG,783,4510,2250,18500
AGATTTTGTCTTCCTGTTGTGGCAACATCTGTAGAA,521,1210,406,1520
GTAAGTAGGCCAGGAAGTGGTCACTGCAGCATGTGA,3740,722,4960,1440
AAAGAACTTCCTGAGGTGCTTGAGGTTAGGCTATGG,487,727,498,1660
AGCAACAACAAAGGAAGTGGCGGCCGCAGGGGGAGG,1320,795,2160,909
CCCCTCACTTCCCTCAACCCTTCCCACAAACTGGGA,597,1920,571,2350
AACAGTACTTCCGGGGCAAGTGAGCGCCCACAAGGC,934,806,1300,1970
ACAAAACAAACACATCCCCCAAACCGCCAAACTACA,606,1310,627,1300

Sequence,ETS1 binding intensity (ETS1 [1]),RUNX1 binding intensity (RUNX1 [2]),ETS1 binding intensity (ETS1 [3]),RUNX1 binding intensity (RUNX1 [4])
TTACAGGGGCCGGAAGTGGCCTGCGGGCGGAGAAGT,21200,753,30900,2020
AGATGAGGAAGTTGGGGTTTAGAGTGGTTAAACTGT,502,698,655,1020
ATTTTTCCTTCCTTCTCCCGTCCCCGCAGAGTGCAA,507,1540,465,1520
GTGGCTATGGGAAGTGGGGTGCGGTTTCTGCCGGGG,554,1340,3070,1670
GGTTTCCGGGTGAAAAAAAAAAAAAAAACCACGCCA,461,906,529,1740
GGGTCCTTCCGGGTTTTGTGTCGAATCTGCGGCGGC,486,784,395,1720
ACAGGAAGTGTCTCTATAGAAACCAAACCACAGAAA,1270,935,7500,949
CACCGACCGGAAGGGCCCCAAGGATCCCCGCAGCAG,2130,831,2710,1380
AAAGCAAAGTCAAGAGGATGTGGTGACCAATTCTGC,1320,685,2860,855
AGAGGCAGCTTCCGGAGACTGCTCTGTGGCCAGTTT,794,711,1070,1310
GCTCCGCTTCCGGGAGGCGGGGCTTCTGCGGGTTCC,698,737,2520,1710
TGGTTAGGGAGAGGGGGATGTGGTTAGGGTGAGGGA,530,1110,3960,1140
TTTGTGCCCCAACTTCCTCTGTGGCTTTTGGGTGGG,650,898,969,1480
TAGACTAACAGGGGAGGAAGTGGGTTGCAAGCCGTG,2030,683,2740,868
TCCGGAAGTCGGAGGAACACCCCAGCCGCCGCAGCC,1840,751,2010,988
TGGGGCTCTTCCTGCTTATGTGACCACAGCACCTTG,402,936,679,1760
GTTCAGCGGACGGCTTCCTGCGGCTTGCTGGGGCCG,361,724,462,1000
AGGGCTGAAACAGGATGTGGTGAGTGAGGTAGGGTG,6020,816,16600,3160
CTCTCCACCTCCTTCCGACCAGGACCGCACCCCCCC,986,1990,939,1650
GCTAAGGTGAAAGGAAGTGGGTTTTGTCTTTTTTTT,2500,854,4150,1340
AAGTGAAGAGCTTCCGCCGGGAGACCGCGGCTGCAG,592,737,686,1250

Sequence,ETS1 binding intensity (ETS1 [1]),RUNX1 binding intensity (RUNX1 [2]),ETS1 binding intensity (ETS1 [3]),RUNX1 binding intensity (RUNX1 [4])
GCTTCTGAGGAAGTGCGTTTTGTGGGTAGGTGGAGT,706,792,1410,878
GTTCTCCTTCCTGTGCCGAGTGTGGTTTGCTATCAA,580,1250,622,2400
GGCCGGGGGCAGGAAGCTGCGGCGCTGGCTCCCCCC,2510,649,3390,884
AGCTGTTTGGTCACAGGATGTGGTTATTAGAATAGG,4800,894,27900,4040
GCGCTTCCTGCCAGCTTGGAGGATAACCGCCTACCG,505,754,513,1730
TGCTTAGCAGGAAGTTAGTCTGCCTGTGGTAGCTCC,2770,734,3470,1020
TCCACATCCTGCTCCTCGGGTTTGCGGCGAGGACTC,593,809,1010,2660
CTGCCCAGCCACTTCCTGCCCAACCACAGACTGACA,2210,1420,4910,6000
AGGGTTACAATTTCCGTAAACCACAGAAGCAGCAGA,550,1450,979,2560
AGGCAAACTACAGGAAGATCCTGCCCGCAACTTGGT,454,785,2160,931
AACAGCTTCCGGCACGGGGGCTGTGGTTGTGTTGGA,670,790,1130,1530
TGACAGACCCGGAAATAAGAGGAGACCACACACTTG,1900,894,2660,1410
TCAGCTGACACAGGAAGTGGTAAAGCTATTATCTGT,9480,735,16400,2730
AACTGCCTGGTGGCCGGAAACCGCTGGAGGGAGGGC,4740,793,10100,1130
GAGGACGCGGAAGTCCTTCTTGCGGGGCGGAGCTAG,891,664,840,890
TCATTCTCTGATAAAGGAAGTGGTTACAGCACAATT,2910,822,10200,1270
TGCAGTCTCAACTTCCTGCGGTCAAGTGATCCTTCA,654,3750,1410,6540
AACGACAAACCGGAAGTATGGTTTGCCGCCTGAAGC,17000,754,19500,1620
AACGGACCCGGAAGGGGCAGGTCTTGTGGGCGGGTC,814,822,1420,904
AGACCCGGAAATGGTGGGTGTTTCTTGCAACCACGG,1810,668,2290,1240
TGTCCACCTCTACGGAAGTGCGCCGCAGTCCGCCAG,1620,792,2370,908

Sequence,ETS1 binding intensity (ETS1 [1]),RUNX1 binding intensity (RUNX1 [2]),ETS1 binding intensity (ETS1 [3]),RUNX1 binding intensity (RUNX1 [4])
ACCCTGAAATTACCCGGATGTGGTCCCCGCGCGCGC,6470,898,8100,1930
TGCCGCGGATACCCAGCCAGCGGCAGTGCGGTTAAC,349,1140,955,1210
TCCAGGATGTGGGATGCCGTGCTGTACCGCATGTCA,498,652,1030,1160
GCAACGGAGTCCGGAAGAACCACAGAGACGCGGCTC,789,730,694,858
AGAGCAACAGGATGCAAATAACCACAAGCAAGAATA,920,1160,4180,3320
CGACCGGAACCACTCTGAGGCGCTGCCGCAGACACC,533,919,583,1010
CAAACAGGTTCCGGCCGGACTACAGCGCCCACAATG,432,712,460,1080
TGGTTTCCGGGCTGGGGTTAGAATAGGCCACAAGGT,494,787,536,1740
ATCTTAAGTGTTTCCTGACACCACAAATCCCCAAAC,501,1020,507,1020
CTTAGTGGGGCAGGATGTGGTCAGGGAAGCTGATCT,4440,836,29900,7670
CAGAAAAGGCAGGAAGTGGTACAAACCACAAAAGGC,5820,1320,49600,8000
TCTGGATTTCCTGTGGGGCTCTCCCACAAGCAGTAC,518,721,506,1390
AAACTACTTTCCTTCCTACCAAAACCACACTAAAGA,620,2140,844,1920
GAAGGTTGTAGAGGAAGTGGTTTGTTCTTCCTCCTG,2670,837,4070,1640
CTGCCTTTCCTGCTAGGGTACAAACCACAGCCTTAG,369,1360,774,1640
CCTTCCTTCCTGCTGTGTACGTTGTGGTCACAGCAC,419,1240,932,3550
TGCAGCTATGGCCGGAAGCCTGTGGGTGTGGGAGGA,4180,726,4580,906
CTTCTGGCGGAAGCGGCACAAGCCGCAGTACAGCGC,1070,–,2370,1190
CCTTTACGTTTTCCTGTTGCGGGTTCTATCGCTCTG,506,–,592,3260
ATAGAAACTACAGGAAATACTGTGGTCAGGTTTTGA,2770,–,9500,1380
